Test results: paper PMC6212790, “How bacterial xenogeneic silencer rok distinguishes foreign from self DNA in its resident genome”
Whole data set: some 33,000 sequences, median “e-score” near -0.037, cut for the highest 2% near 0.34. The sample as a whole holds a higher share of the highest values than the screen did.

molecular target: T1, GST-Rok (full length) (Bacillus subtilis subsp. subtilis str. …, UniProt O34857 1-191); assay: protein binding microarray; Rok is a gene silencer of Bacillus subtilis; high values mean tight binding; conditions: protein: recombinant; tags: GST (pTH5325, pDEST15-Magic modified); dsDNA, one strand shown
T1 sequence: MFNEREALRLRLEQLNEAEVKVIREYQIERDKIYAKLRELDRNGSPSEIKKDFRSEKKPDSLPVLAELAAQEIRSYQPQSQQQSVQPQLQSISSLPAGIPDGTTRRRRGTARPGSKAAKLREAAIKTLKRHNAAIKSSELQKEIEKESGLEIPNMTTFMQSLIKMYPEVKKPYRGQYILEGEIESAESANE
Method in brief: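 Each has a 25-mer constant primer and a 35-mer variable part from a de Bruijn sequence of order 10, covering every non-palindromic 8-mer at least 32 times (palindromic 16). Preference for each 8-mer is given as a rank-based, unitless enrichment score (E-score). Its range runs from 0.5 (most favored) to −0.5 (most disfavored).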

Sequence	binding signal
AATAGAGA	0.239 E-score
ATATTAAA	0.377 E-score
AGCTAGAT	0.215 E-score
ATTGTTCA	0.126 E-score
CAAGTACA	0.165 E-score
ATGAGATC	0.0598 E-score
AAAGAACA	-0.199 E-score
TAGAAATA	0.409 E-score
ATACTGTC	0.0898 E-score
AATATAGG	0.23 E-score
TCACTACA	0.0227 E-score
AAGTTCAT	0.147 E-score
GAGTAATA	0.318 E-score
CAATCTAA	0.172 E-score
CAATTCTA	0.278 E-score
TAGTACGA	0.359 E-score
TAGCGGAA	0.245 E-score
CATACATA	0.366 E-score
CCGCTCAG	-0.0853 E-score
TACTACTA	0.428 E-score
AACTCAAT	0.296 E-score
GGGTTGCA	-0.161 E-score
AATATTAT	0.208 E-score

Sequence	binding signal
AAATGTAC	0.343 E-score
ATATAGAC	0.0949 E-score
AAACTAGC	0.362 E-score
TACCAGCA	0.135 E-score
GTATTTTA	0.411 E-score
CTAGGAAG	-0.0907 E-score
ATAAATAC	0.276 E-score
ATGCGGCA	0.0193 E-score
ATTCGTTA	0.228 E-score
GTATAGTA	0.316 E-score
GGTAGAAC	0.374 E-score
CTCACAGA	-0.131 E-score
ATGGTAGG	0.243 E-score
GATTTACC	0.275 E-score
TACTACAA	0.357 E-score
CATATGTC	-0.0495 E-score
TCCTTAAA	-0.0816 E-score
ACGATATA	0.298 E-score
GGATACTA	0.211 E-score
AACCTAAA	0.102 E-score
AAACGTCT	-0.171 E-score
AGGCTTCG	-0.0947 E-score
GAACTATC	0.292 E-score

Sequence	binding signal
AAATGATC	0.143 E-score
ACTAAATG	0.277 E-score
CTATTTTC	0.344 E-score
ACATCGAT	0.166 E-score
GATTTCTA	0.3 E-score
GATCTACC	0.382 E-score
ACTTTCTC	0.0817 E-score
AAGCGACT	0.0908 E-score
AGCTGCAC	0.104 E-score
AGATAGAC	0.108 E-score
AAATTAAA	0.166 E-score
GCATGGGC	-0.196 E-score
CACAAAAC	0.0504 E-score
TAGTACCA	0.166 E-score
TTAGTAAA	0.237 E-score
ATGTTATC	0.206 E-score
GACCAAGA	0.0064 E-score
GGTAATAA	0.313 E-score
AGATAGAT	0.386 E-score
GCATATAC	0.268 E-score
ATCTAGCC	0.178 E-score
ATACACAT	0.303 E-score
ACAATGAC	0.00584 E-score

Sequence	binding signal
CCAAATGG	-0.148 E-score
GAATGTAA	0.21 E-score
CGGCGGCA	-0.198 E-score
AATGTACA	0.347 E-score
GCTAGTTA	0.337 E-score
CATACTCC	-0.0183 E-score
GTAAACAA	0.0786 E-score
AACCTTAC	0.0321 E-score
TAGCTAAA	0.214 E-score
ATATATGA	0.287 E-score
CCTGGCGA	-0.199 E-score
TAATATCA	0.338 E-score
TACCATAA	0.336 E-score
CATTCTTC	0.0507 E-score
ATTCTACA	0.42 E-score
GCTATACA	0.201 E-score
CATAGGCA	0.0952 E-score
ACTATAGT	0.409 E-score
CGTGAACA	0.0255 E-score
GGTATACA	0.187 E-score
